From the supplement of paper PMC10849652
About 7,900 targets were measured; listed, in parts, are those with a hit and a random draw of the rest. About 0.6% of all pairs of compound and target were hits.

Tests used:
Test in all cases: log2 fold change, soluble protein after heating vs DMSO (PISA); higher = thermal stabilisation; K562 cells, 10 uM, 30 min; active = over 0.2 and 3.5 SD of the protein, either way, in both replicates (recomputed)
[1] = compound: CC1=C(C=C(C=C1)NC(=O)C2=CC(=CC=C2)C(C)(C)C#N)NC3=CC4=C(C=C3)N=CN(C4=O)C
Summary of the method: (§1)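 Soluble protein was quantified by TMTpro 16plex LC-MS/MS after channel sums were equalised. It was obtained as the supernatant after 21,000xg for 90 min from pooled aliquots of K562 cells (2×10^6 cells/mL, 10 μM compound, 30 min) heated for 3 min across 48°C-58°C and extracted in PBS with 0.5% NP-40 at 4°C. Thermal stability values are relative to control samples and come from duplicates. They are given as log2 fold changes.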

[2] = compound: CC1=C(C=C(C=C1)NC(=O)C2=CC(=CC=C2)N(C)C)NC(=O)C3=CC=C(C=C3)O
Summary of the method: as §1

[3] = compound: CC1=CC=C(C=C1)SC2=C3C=C(SC3=CN=C2)C(=O)N
Summary of the method: as §1

[4] = compound: CC1=NC(=CC=C1)C2=C(N=C(N2)C(C)(C)C)C3=CC4=NC=CN=C4C=C3
Summary of the method: as §1

[5] = compound: CCCCN(Cc1ccc(C(=O)NO)cc1)C(=O)Nc1ccccc1 [Nexturastat A]
Summary of the method: as §1

[6] = compound: CCCS(=O)(=O)Nc1ccc(F)c(C(=O)c2c[nH]c3ncc(-c4ccc(Cl)cc4)cc23)c1F [vemurafenib]
Summary of the method: as §1

[7] = compound: CCCS(=O)(=O)Nc1ccc(F)c(C(=O)c2c[nH]c3ncc(Cl)cc23)c1F
Summary of the method: as §1

[8] = compound: CCCc1cc(C)[nH]c(=O)c1CNC(=O)c1cc(-c2ccnc(N3CCN(C)CC3)c2)cc2c1cnn2C(C)C
Summary of the method: as §1

[9] = compound: CCN(CC)Cc1ccc2cc(COC(=O)Nc3ccc(C(=O)NO)cc3)ccc2c1 [givinostat]
Summary of the method: as §1

[10] = compound: CCN(CCCOc1ccc2c(Nc3cc(CC(=O)Nc4cccc(F)c4)[nH]n3)ncnc2c1)CCOP(=O)(O)O [barasertib]
Summary of the method: as §1

[11] = compound: CC[C@@H]1C(=O)N(C)c2cnc(Nc3ccc(C(=O)NC4CCN(C)CC4)cc3OC)nc2N1C1CCCC1
Summary of the method: as §1

[12] = compound: CC[C@@H]1C(=O)N(C)c2cnc(Nc3ccc(C(=O)N[C@H]4CC[C@H](N5CCN(CC6CC6)CC5)CC4)cc3OC)nc2N1C(C)C [volasertib]
Summary of the method: as §1

[13] = compound: CC[C@H](C)N1C=C(C2=C(C=C(C=C21)C3=CN=C(C=C3)N4CCNCC4)C(=O)NCC5=C(C=C(NC5=O)C)C)C
Summary of the method: as §1

[14] = compound: CC[C@H](C)[C@@H](C(=O)N[C@@H]([C@@H](C)O)C(=O)N[C@@H](CC(C)C)C(=O)[C@]1(CO1)C)NC(=O)[C@H]([C@@H](C)CC)N(C)C(=O)C [epoxomicin]
Summary of the method: as §1

[15] = compound: CCn1c(C(=O)N(C2CC2)C2CC2)cc2c3c(ncn3C)c(Nc3cc(C)n(C)n3)nc21
Summary of the method: as §1

[16] = compound: CCn1cc(-c2ccnc3[nH]c(-c4cccc(CN(C)C)c4)cc23)c(-c2ccc(NC(=O)N(C)C)cc2)n1
Summary of the method: as §1

[17] = compound: CN(C)CC(=O)Nc1ccc2[nH]c(=O)c3ccccc3c2c1
Summary of the method: as §1

[18] = compound: CN(CCOC1=CC=C(C=C1)C[C@H]2C(=O)NC(=O)S2)C3=CC=CC=N3 (racemic) [rosiglitazone]
Summary of the method: as §1

[19] = compound: CN1C2=C(C3=C1C(=O)N(N=C3)CC4=CC(=CC=C4)N)SC(=C2)S(=O)C
Summary of the method: as §1

[20] = compound: CN1CCC(CNc2ccc3ncc(-c4cccc(OC(F)(F)F)c4)n3n2)CC1
Summary of the method: as §1

Measured: log2 fold change

UBE2E3 (UniProt Q969T4)
UniProt Q969T4, sequence (Q969T4 whole entry, looked up): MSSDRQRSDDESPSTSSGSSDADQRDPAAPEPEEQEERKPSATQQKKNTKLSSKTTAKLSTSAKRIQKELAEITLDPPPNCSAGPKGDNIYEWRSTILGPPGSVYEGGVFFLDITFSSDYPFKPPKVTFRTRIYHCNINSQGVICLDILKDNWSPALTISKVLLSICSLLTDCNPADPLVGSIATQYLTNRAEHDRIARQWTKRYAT
inactive: [1] 0.028 | [2] -0.059 | [3] 0.053 | [4] 0.08 | [5] -0.098 | [6] -0.013 | [7] 0.08 | [8] 0.022 | [9] 0.116 | [10] 0.013 | [11] -0.124 | [13] -0.008 | [14] -0.052 | [15] 0.051 | [16] -0.11 | [17] 0.022 | [18] 0.059 | [19] -0.005 | [20] -0.24
active: [12] -0.377

UBA6
inactive: [1] 0.086 | [2] -0.044 | [3] 0.032 | [4] 0.02 | [5] -0.027 | [6] 0.057 | [7] 0.086 | [8] 0.036 | [9] 0.015 | [10] 0.07 | [11] -0.139 | [12] -0.189 | [13] 0.057 | [14] 0.029 | [15] -0.008 | [16] -0.031 | [17] 0.033 | [18] 0.016 | [19] 0 | [20] 0.001

TOMM5 isoform 2 (UniProt Q8N4H5)
UniProt Q8N4H5, sequence (Q8N4H5 whole entry, looked up): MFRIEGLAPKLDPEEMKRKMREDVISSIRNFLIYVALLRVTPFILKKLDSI
active: [14] 0.538
inactive: [1] -0.009 | [2] 0.367 | [3] 0.005 | [4] 0.084 | [5] 0.025 | [6] 0 | [7] -0.011 | [8] 0.141 | [9] -0.029 | [10] 0.03 | [11] -0.003 | [12] -0.032 | [13] -0.049 | [15] 0.05 | [16] 0.039 | [17] -0.046 | [18] -0.017 | [19] 0.041 | [20] 0.116

VPS39 (UniProt Q96JC1)
UniProt Q96JC1, sequence (Q96JC1 whole entry, looked up): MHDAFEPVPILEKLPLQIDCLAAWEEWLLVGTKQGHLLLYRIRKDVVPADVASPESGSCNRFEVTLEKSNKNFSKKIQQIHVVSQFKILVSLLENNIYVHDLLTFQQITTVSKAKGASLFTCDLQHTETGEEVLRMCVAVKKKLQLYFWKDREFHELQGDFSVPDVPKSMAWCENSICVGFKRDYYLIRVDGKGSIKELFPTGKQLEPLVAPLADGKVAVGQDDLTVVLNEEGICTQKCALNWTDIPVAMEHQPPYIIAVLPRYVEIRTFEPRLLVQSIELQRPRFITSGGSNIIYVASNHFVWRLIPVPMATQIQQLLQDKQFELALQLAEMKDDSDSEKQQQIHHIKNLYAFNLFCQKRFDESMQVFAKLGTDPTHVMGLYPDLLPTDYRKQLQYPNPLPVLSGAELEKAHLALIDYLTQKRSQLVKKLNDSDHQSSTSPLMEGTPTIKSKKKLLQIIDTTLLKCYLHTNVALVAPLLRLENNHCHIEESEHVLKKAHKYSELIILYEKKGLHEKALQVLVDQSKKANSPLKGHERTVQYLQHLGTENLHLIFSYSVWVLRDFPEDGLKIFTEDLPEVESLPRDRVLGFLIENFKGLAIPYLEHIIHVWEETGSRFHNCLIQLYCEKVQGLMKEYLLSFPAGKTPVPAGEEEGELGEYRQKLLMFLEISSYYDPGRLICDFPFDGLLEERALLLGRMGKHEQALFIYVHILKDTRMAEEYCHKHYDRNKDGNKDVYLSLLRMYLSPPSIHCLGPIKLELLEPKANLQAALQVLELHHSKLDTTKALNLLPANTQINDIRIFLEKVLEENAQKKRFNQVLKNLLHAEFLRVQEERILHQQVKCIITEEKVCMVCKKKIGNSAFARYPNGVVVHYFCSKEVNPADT
inactive: [1] 0.049 | [2] -0.015 | [3] 0.011 | [4] 0.031 | [5] 0.014 | [6] 0.041 | [7] 0.059 | [8] -0.029 | [9] 0.019 | [10] 0.053 | [11] -0.206 | [13] 0.054 | [14] -0.017 | [15] -0.033 | [16] -0.091 | [17] 0.022 | [18] 0.044 | [19] 0.008 | [20] -0.187
active: [12] -0.354

USP15 (UniProt Q9Y4E8)
UniProt Q9Y4E8, sequence (Q9Y4E8 whole entry, looked up): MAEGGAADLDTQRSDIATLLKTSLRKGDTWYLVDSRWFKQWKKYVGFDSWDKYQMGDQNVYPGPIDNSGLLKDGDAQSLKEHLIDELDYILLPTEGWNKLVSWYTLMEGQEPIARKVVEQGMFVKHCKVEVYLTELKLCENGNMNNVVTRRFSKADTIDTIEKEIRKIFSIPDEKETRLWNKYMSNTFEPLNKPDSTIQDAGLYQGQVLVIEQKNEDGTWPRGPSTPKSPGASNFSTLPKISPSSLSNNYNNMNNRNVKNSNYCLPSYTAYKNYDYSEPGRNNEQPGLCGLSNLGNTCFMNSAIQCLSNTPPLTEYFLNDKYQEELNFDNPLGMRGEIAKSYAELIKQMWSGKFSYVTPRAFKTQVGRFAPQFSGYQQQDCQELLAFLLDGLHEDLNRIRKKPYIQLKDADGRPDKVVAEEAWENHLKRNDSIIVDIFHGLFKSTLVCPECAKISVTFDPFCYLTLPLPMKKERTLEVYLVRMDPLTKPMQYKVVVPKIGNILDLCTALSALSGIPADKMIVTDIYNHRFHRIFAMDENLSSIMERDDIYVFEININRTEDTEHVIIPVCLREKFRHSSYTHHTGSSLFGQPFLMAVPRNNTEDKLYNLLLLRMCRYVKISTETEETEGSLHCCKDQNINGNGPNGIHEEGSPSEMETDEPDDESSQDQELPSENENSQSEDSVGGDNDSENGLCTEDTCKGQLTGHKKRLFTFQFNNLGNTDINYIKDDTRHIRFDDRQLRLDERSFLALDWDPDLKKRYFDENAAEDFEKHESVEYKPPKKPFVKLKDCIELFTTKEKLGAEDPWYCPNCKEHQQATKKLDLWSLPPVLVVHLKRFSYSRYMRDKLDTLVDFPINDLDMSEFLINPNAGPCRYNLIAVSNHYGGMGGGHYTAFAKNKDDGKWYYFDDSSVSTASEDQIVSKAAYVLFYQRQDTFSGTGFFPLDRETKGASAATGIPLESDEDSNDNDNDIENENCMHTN
active: [12] -0.32
inactive: [1] 0.025 | [2] -0.044 | [3] 0.023 | [4] 0.027 | [5] -0.001 | [6] 0.04 | [7] 0.053 | [8] 0.041 | [9] 0.025 | [10] 0.06 | [11] -0.095 | [13] 0.066 | [14] 0.03 | [15] -0.032 | [16] -0.056 | [17] 0.031 | [18] 0.058 | [19] -0.006 | [20] -0.129

TRAPPC11 (UniProt Q7Z392)
UniProt Q7Z392, sequence (Q7Z392 whole entry, looked up): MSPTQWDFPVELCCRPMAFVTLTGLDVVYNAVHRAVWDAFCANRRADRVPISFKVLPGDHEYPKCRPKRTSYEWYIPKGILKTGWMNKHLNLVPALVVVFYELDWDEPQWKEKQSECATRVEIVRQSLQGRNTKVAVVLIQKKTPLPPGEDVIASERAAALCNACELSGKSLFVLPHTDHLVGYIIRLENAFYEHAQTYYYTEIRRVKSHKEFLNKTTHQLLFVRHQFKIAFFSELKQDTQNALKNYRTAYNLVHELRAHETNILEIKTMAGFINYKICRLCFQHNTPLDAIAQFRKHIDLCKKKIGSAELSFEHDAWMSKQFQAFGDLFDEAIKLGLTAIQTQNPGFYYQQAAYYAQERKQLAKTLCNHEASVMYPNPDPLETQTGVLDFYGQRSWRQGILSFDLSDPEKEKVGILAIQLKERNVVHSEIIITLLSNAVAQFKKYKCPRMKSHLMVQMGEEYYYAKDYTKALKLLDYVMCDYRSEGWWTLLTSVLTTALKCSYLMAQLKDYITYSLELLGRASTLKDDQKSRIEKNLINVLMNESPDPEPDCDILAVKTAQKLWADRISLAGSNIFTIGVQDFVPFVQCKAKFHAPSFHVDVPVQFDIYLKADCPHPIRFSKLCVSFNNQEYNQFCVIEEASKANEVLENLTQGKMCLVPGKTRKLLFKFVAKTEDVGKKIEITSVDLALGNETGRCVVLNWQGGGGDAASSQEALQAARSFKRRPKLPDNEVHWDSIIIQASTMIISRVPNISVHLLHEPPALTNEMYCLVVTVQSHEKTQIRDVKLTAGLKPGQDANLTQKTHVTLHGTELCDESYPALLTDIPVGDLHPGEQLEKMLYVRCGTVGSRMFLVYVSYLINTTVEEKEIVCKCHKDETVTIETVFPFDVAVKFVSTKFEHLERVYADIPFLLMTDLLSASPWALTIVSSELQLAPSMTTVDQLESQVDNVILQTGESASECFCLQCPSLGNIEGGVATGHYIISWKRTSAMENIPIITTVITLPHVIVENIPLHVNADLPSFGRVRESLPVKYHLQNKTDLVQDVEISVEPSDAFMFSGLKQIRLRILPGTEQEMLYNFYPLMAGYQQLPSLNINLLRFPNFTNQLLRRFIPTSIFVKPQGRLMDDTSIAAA
inactive: [1] 0.098 | [2] 0.01 | [3] -0.014 | [4] -0.053 | [5] 0.046 | [6] 0.033 | [7] 0.025 | [8] -0.012 | [9] 0.037 | [10] 0.025 | [11] -0.045 | [13] 0.015 | [14] 0.016 | [15] -0.049 | [16] -0.032 | [17] 0.032 | [18] -0.027 | [19] 0.004 | [20] -0.127
active: [12] -0.275

TMEM41A (UniProt Q96HV5)
UniProt Q96HV5, sequence (Q96HV5 whole entry, looked up): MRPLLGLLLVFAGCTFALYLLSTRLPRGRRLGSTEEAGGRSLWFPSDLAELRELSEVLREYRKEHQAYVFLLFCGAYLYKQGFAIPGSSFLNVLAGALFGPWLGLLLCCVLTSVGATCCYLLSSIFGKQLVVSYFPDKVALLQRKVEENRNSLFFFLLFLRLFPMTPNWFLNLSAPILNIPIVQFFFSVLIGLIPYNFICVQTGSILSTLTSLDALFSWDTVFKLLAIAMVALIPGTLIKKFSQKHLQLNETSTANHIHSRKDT
inactive: [1] 0.039 | [2] 0.093 | [3] 0.002 | [4] 0.014 | [5] -0.138 | [6] -0.163 | [7] -0.101 | [8] -0.021 | [9] -0.043 | [10] 0.001 | [11] 0.036 | [12] 0.035 | [13] -0.05 | [14] -0.055 | [15] 0.021 | [16] 0.165 | [17] -0.049 | [18] -0.002 | [19] 0 | [20] 0.01

WDR11 (UniProt Q9BZH6)
UniProt Q9BZH6, sequence (Q9BZH6 whole entry, looked up): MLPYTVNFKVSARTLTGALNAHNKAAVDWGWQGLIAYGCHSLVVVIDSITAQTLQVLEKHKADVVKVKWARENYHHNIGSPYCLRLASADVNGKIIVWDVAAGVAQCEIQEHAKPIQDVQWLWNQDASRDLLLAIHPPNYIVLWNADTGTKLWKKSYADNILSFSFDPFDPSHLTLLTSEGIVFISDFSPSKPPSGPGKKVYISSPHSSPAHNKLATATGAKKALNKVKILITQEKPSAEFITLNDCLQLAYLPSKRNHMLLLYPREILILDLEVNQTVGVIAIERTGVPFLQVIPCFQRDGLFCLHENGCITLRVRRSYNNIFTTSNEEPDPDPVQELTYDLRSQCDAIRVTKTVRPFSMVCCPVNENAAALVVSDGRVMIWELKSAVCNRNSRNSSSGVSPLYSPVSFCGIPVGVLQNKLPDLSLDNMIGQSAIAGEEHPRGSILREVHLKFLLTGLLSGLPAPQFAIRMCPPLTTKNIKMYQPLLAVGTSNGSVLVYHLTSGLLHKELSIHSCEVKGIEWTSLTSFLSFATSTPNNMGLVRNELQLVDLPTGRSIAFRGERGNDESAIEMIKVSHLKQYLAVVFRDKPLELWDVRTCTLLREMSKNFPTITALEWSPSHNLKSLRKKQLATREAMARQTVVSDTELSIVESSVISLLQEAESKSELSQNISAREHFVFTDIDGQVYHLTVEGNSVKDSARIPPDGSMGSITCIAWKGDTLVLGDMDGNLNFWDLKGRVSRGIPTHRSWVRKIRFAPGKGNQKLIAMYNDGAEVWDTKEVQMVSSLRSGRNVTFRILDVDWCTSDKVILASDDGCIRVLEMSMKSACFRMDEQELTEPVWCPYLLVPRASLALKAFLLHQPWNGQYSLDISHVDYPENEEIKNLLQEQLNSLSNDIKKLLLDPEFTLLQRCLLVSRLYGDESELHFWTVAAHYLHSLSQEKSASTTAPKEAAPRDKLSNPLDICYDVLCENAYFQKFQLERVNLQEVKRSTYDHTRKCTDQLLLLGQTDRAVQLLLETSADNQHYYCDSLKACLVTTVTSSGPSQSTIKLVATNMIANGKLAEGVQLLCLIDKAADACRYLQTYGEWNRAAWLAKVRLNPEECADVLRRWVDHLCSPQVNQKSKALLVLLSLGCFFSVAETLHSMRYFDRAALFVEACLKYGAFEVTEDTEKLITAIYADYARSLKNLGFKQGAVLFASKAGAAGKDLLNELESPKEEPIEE
inactive: [1] -0.004 | [2] 0.057 | [3] -0.008 | [4] -0.016 | [5] -0.097 | [6] -0.089 | [7] -0.084 | [8] -0.105 | [9] 0.035 | [10] 0.034 | [11] 0.079 | [12] 0.031 | [13] -0.183 | [14] 0 | [15] 0.062 | [16] 0.089 | [17] -0.061 | [18] 0.08 | [19] 0.009 | [20] -0.131
